# Results: the supplement of paper PMC3545927
# The other results are listed elsewhere or left out. No count for the full screen is at hand.
# Molecular target: furin, P09958
# Test: furin cleavage Z-score vs untreated control; higher = more cleavage, active = 3.5 or more, inactive = 1 or less, 8 variable residues between constant flanks
# How it was run: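 Magnetic beads held 8-mer peptides by the N-terminus, each fused to a cDNA oligonucleotide, and purified furin was added for 7.5, 15 or 30 min. Released DNA was sequenced after PCR adapter tagging. The cleavage Z-score is the log count relative to furin-free reactions, lowess-adjusted and divided by median absolute deviation.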
# 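Further: purified furin at 1:10 enzyme:substrate in 50 mM HEPES pH 7.5.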
# Chain of furin, P09958 (P09958 whole entry): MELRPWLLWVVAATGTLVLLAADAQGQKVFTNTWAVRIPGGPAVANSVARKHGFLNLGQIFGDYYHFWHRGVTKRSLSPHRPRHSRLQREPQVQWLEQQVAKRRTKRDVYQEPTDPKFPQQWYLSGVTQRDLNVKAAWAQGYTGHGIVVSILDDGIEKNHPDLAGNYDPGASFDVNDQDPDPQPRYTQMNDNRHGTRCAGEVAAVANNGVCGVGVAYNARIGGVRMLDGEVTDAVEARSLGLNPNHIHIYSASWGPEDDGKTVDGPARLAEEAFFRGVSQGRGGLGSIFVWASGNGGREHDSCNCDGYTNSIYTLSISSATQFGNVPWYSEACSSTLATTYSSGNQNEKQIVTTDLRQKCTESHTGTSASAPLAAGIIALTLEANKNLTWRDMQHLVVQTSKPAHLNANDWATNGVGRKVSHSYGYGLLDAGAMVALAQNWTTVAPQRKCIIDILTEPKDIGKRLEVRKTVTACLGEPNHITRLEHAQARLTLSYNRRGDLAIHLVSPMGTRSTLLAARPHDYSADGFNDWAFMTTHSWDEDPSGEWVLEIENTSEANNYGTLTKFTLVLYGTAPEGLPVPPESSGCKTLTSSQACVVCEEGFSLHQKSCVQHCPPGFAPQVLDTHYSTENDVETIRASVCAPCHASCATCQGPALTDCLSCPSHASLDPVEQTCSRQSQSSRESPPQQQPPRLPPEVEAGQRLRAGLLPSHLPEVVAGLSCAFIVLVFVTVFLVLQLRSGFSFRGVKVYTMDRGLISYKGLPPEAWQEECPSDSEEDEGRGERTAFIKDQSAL
Sequence,furin cleavage Z-score (7.5 min),furin cleavage Z-score (15 min),furin cleavage Z-score (30 min)
CAEVVTSTDVAGNASASA [HC2231],-0.548 (inactive),0.743 (inactive),-0.721 (inactive)
CAASSSASQLAGNASASA [HC1260],1.48,0.251 (inactive),0.48 (inactive)
CAVVFCSMSYAGNASASA [HC2027],1.89,0.607 (inactive),-0.194 (inactive)
CARSLRDLMEAGNASASA [FS-2308],0.906 (inactive),1.52,1.89
CARVSKDVEDAGNASASA [FS-1803],0.222 (inactive),-0.204 (inactive),-0.557 (inactive)
CARVCRDLMDAGNASASA [FS-1800],4.33 (active),7.74 (active),7.6 (active)
CAVVDCSMSYAGNASASA [HC2031],-1.66 (inactive),-0.65 (inactive),-0.452 (inactive)
CAGLSTLPGNAGNASASA [HC1049],0.578 (inactive),-0.00394 (inactive),0.293 (inactive)
CARQRKESETAGNASASA [FS-2172],-0.961 (inactive),-0.283 (inactive),-0.371 (inactive)
CARQRRCLPQAGNASASA [FS-2364],-0.0379 (inactive),0.942 (inactive),2.63
CARTMKSVNAAGNASASA [FS-2466],1.07,2.56,0.0466 (inactive)
CARQRRTVGQAGNASASA [FS-2367],6.93 (active),8.06 (active),7.82 (active)
CARQRKSVNAAGNASASA [FS-2363],1.57,3.81 (active),4.35 (active)
CARQARFSSQAGNASASA [FS-1915],-1.25 (inactive),-0.103 (inactive),0.0874 (inactive)
CARQARAVPQAGNASASA [FS-2224],3.01,5.06 (active),5.46 (active)
CARQRRQVWKAGNASASA [FS-3043],2.63,5.18 (active),6.07 (active)
CARQARHYHQAGNASASA [FS-2582],0.232 (inactive),1.85,2.09
CAIAYFSMVGAGNASASA [HC340],-0.888 (inactive),-0.599 (inactive),0.982 (inactive)
CAAELATRSFAGNASASA [HC1333],2.09,0.0816 (inactive),1.22
CAVVLTESTLAGNASASA [HC1327],0.79 (inactive),0.145 (inactive),0.957 (inactive)
CAFAQALPVWAGNASASA [HC1301],-1.52 (inactive),0.477 (inactive),-2.4 (inactive)
CAWRLLAPITAGNASASA [HC672],-1.21 (inactive),-0.661 (inactive),-0.636 (inactive)

Sequence,furin cleavage Z-score (7.5 min),furin cleavage Z-score (15 min),furin cleavage Z-score (30 min)
CARTITTGSPAGNASASA [HC802],-0.428 (inactive),-0.048 (inactive),0.343 (inactive)
CARTKLKLTPAGNASASA [HC1636],-0.273 (inactive),-0.712 (inactive),0.0379 (inactive)
CARTKRTRRPAGNASASA [FS-2830],0.799 (inactive),1.15,0.99 (inactive)
CARTKRTPGPAGNASASA [FS-2527],5.68 (active),6.29 (active),6.29 (active)
CARSVRLGGPAGNASASA [FS-1795],0.0283 (inactive),0.734 (inactive),-1.33 (inactive)
CARTKRAQSPAGNASASA [FS-2824],6.65 (active),6.74 (active),5.31 (active)
CARTKRQIPHAGNASASA [FS-1870],7.68 (active),12 (active),8.92 (active)
CAPLLREEVSAGNASASA [HC1230],0.0348 (inactive),-0.15 (inactive),-1.63 (inactive)
CATTPCSQSWAGNASASA [HC1902],-0.685 (inactive),-1.5 (inactive),-0.222 (inactive)
CATTGCSGSWAGNASASA [HC1876],-1.5 (inactive),-0.493 (inactive),0.42 (inactive)
CAQPSRQKRSAGNASASA [FS-480],11.2 (active),11.3 (active),7.7 (active)
CAHFSRQKRSAGNASASA [FS-535],8.68 (active),10.7 (active),8.57 (active)
CASPSGQKRSAGNASASA [FS-723],0.144 (inactive),0.828 (inactive),0.312 (inactive)
CAKDSRQKRSAGNASASA [FS-670],10.3 (active),10.5 (active),7.97 (active)
CAVVCCRMSYAGNASASA [HC110],0.397 (inactive),0.763 (inactive),0.409 (inactive)
CAVVCCSMSHAGNASASA [HC2095],-0.191 (inactive),0.171 (inactive),0.0466 (inactive)
CAARLVVLATAGNASASA [HC831],-1.24 (inactive),-1.13 (inactive),-0.8 (inactive)
CARHHRGRGGAGNASASA [FS-2022],-0.128 (inactive),0.955 (inactive),-0.479 (inactive)
CAMASRFPRAAGNASASA [FS-690],11.5 (active),11.7 (active),9.44 (active)
CARHHRFPRAAGNASASA [FS-1063],12.2 (active),10.7 (active),8.91 (active)
CAKSKKTPMGAGNASASA [HC1475],1.44,0.854 (inactive),-0.61 (inactive)
